Results on 101 molecules are retold here after PubChem BioAssay AID504834 (National Center for Advancing Translational Sciences (NCATS), 2011).

Screen size: about 320,000 compounds; about 22,000 (6.9%) were called active. Where a call stands in place of a potency, no number is given. About 27% were inconclusive and are not listed. Calls follow the shape of the dose curve; as a rule, active = well fitted inhibition curve with a large enough effect; inconclusive = small, poorly fitted or top-dose-only effect, or another doubt; inactive = no such curve, though single readings can be large or run the other way. This excerpt belongs to a sample that is enriched for actives.
Potency is read from the fitted curve at half-maximal effect.

The nature of the assay: Primary qHTS for delayed death inhibitors of the malarial parasite plastid, 96 hour incubation. As to conditions: P. falciparum luciferase reporter growth; series mostly up to 28.7 µM. The method, boiled down:
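Plates of compound plus infected erythrocytes (2% hematocrit, 0.05% parasitemia final) incubate 96 hours, 37 C, 5% CO2. Detection reagent added; reduced luminescence from the parasites' luciferase reporter flags inhibition.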
On the technique in general: Quantitative high-throughput screening tests each substance at several concentrations.
On to `COc1cccc(C(=O)NNC(=O)c2ccccc2Br)c1`, for which the Potency result is “inactive”.
On to `O=C(Nc1nccs1)C1CCN(S(=O)(=O)c2ccc(Cl)c(C(F)(F)F)c2)CC1`, for which the Potency was 13.1 µM (active).
In the case of `CN(C)S(=O)(=O)c1ccc(NC(=O)N2CCOCC2)cc1`, the Potency entry is “inactive”.
For the molecule `O=C(N/N=C/c1cccc(OC(=O)c2ccc([N+](=O)[O-])cc2)c1)c1cccnc1`, the Potency entry is “inactive”.
In the case of `FC(F)(F)c1cccc(Cc2noc(CN3CCC(N4CCCCC4)CC3)n2)c1`, the Potency entry is “inactive”.
Then `O=[N+]([O-])c1cc([N+](=O)[O-])c(Oc2cc(F)cc(F)c2F)cc1NN1CCCCC1`, with “inactive”; and `COc1ccc(N=Nc2c(-c3ccc(OC)cc3)[nH]oc2=O)cc1`, with “inactive”; and `CCN(CC(=O)NCc1ccc(Cl)cc1)C(=O)c1c(C)noc1C`, with “inactive”.
Consider `CC(CC(=O)N1CCN(c2ccccc2)CC1)c1ccccc1` (stereo unspecified), for which the Potency result is “inactive”.
For `COc1ccccc1N(CC(=O)N1CCCCC1)S(=O)(=O)c1ccccc1`, the Potency was 11.7 µM (active).
With `C=CCC1=C/C(=C\c2c(N)n3nc(CC(=O)N4CCOCC4)sc3nc2=O)C=C(OC)C1=O`, the Potency result was “inactive”.
Regarding `Cc1cccc(NC(=O)c2ccc3ccccc3n2)n1`, the Potency result is “inactive”.
Turning to `COc1ccc(S(=O)(=O)NCCc2cc3ccc(C)c(C)c3[nH]c2=O)cc1`, the Potency is 8.28 µM (active).
Then `CCOc1ccc(C(=O)CCN2CCOCC2)cc1`, with “inactive”; and `CCOc1ccc(C(=O)Nc2ccc(CN3CCOCC3)cc2)cc1Cl`, with “inactive”.
Regarding `CC(C)OCCCNc1ncnc2c1[nH]c1ccc(F)cc12`, the Potency was 0.185 µM (active).
The entry for `Fc1ccc(-c2csc(-c3ccc(C4SCCS4)cc3)n2)cc1F` is “inactive”; for `O=C1CCCN1C(=O)COc1ccc([N+](=O)[O-])cc1` it is “inactive”.
The entry for `CCOc1ccccc1N(CC(=O)Nc1ccccc1C(=O)OC)S(C)(=O)=O` is “inactive”; for `CN(C)CCNC(=O)c1[nH]nc2c1CCc1ccccc1-2` it is “inactive”; for `Cc1ccc(Nc2nnc(SC(C)C(=O)NC3CC3)s2)cc1` (stereo unspecified) it is 14.7 µM (active).
Turning to `CCOC(=O)C1=C(C)NC(=O)NC1c1ccccc1` (stereo unspecified), the Potency entry was “inactive”.
Regarding `CCOc1ccc(N(CC(=O)Nc2cccc(OC)c2)S(C)(=O)=O)cc1`, the Potency result is “inactive”.
For the molecule `Cc1ccc(OCC(=O)Nc2ccc3oc(=O)ccc3c2)cc1C`, the Potency result was “inactive”.
Take `COc1ccc(C(=O)OCC(=O)Nc2ccc3[nH]c(=O)[nH]c3c2)c(OC)c1OC`: the Potency result was “inactive”.
Regarding `COC(=O)Cc1ccc(OC(=O)C2CCN(S(=O)(=O)c3ccc(OC)c(OC)c3)CC2)cc1`, the Potency entry is “inactive”.
As for `CCCCNC(=O)C1CCC(=O)N1CCc1ccccc1` (stereo unspecified), the Potency result was “inactive”.
On to `CSc1ccccc1NC(=O)c1cc(C2CC2)on1`, for which the Potency is 7.38 µM (active).
The entry for `CN(C(=O)CCN1C(=O)/C(=C/c2ccccc2F)SC1=S)C1CCS(=O)(=O)C1` (stereo unspecified) is “inactive”; for `O=C(c1cc(-c2ccc(Cl)cc2)on1)N1CCN(c2ccccc2)CC1` it is “inactive”.
Then `CN(C)C(CNC(=O)c1ccc(OCc2cn3ccccc3n2)cc1)c1ccco1` (stereo unspecified), with “inactive”; and `Cc1ccc(NC(=O)C2CCCN2S(=O)(=O)c2cccc3cccnc23)c(C)c1` (stereo unspecified), with “inactive”; and `COc1ccc2c(c1)C(C)=CC(C)(C)N2C(=O)CNCc1ccc2c(c1)OCO2`, with “inactive”.
On to `O=C(c1cc(COc2ccc(F)cc2F)on1)N1CCOCC1`, for which the Potency entry was “inactive”.
`O=C(Nc1cc(C(F)(F)F)ccc1Cl)c1cc(C2CC2)on1`: the Potency result was “inactive”.
With `CCOC(=O)COc1ccc([N+](=O)[O-])cc1`, the Potency was 0.415 µM (active).
On to `Cc1cnc(NC(=O)CSc2nnc(C)s2)s1`, for which the Potency entry was “inactive”.
On to `Cc1cccc(C)c1NC(=O)CSc1nc2c([nH]1)c(=O)n(C)c(=O)n2C`, for which the Potency entry was “inactive”.
The figure for `COc1ccc(-n2c(C)cc(C(=O)CN3C(=O)NC4(CCc5ccccc54)C3=O)c2C)cc1` (stereo unspecified) is 1.17 µM (active).
On to `COCCCNS(=O)(=O)c1cccc(S(=O)(=O)c2cccc(S(=O)(=O)NCCCOC)c2)c1`, for which the Potency result was “inactive”.
Regarding `Cc1ccc(OCC(=O)N2CCN(C(=O)c3cccnc3)CC2)cc1`, the Potency entry was “inactive”.
The entry for `Cc1ccc(C)c(NS(=O)(=O)c2ccc(OCC(=O)NCc3cccnc3)cc2)c1` is “inactive”; for `CCOc1ccc(S(=O)(=O)NCCC(=O)N2CCCCCCC2)cc1` it is “inactive”.
For the molecule `COc1ccc(N(C)C(=O)C2CCN(S(=O)(=O)c3cccc4nsnc34)CC2)cc1`, the Potency result was “inactive”.
In the case of `CC(=O)Nc1ccc(S(=O)(=O)Oc2ccc(Br)cc2C(=S)N2CCOCC2)cc1`, the Potency result is “inactive”.
On to `Cc1cnc(NC(=O)CSc2c(Cl)cccc2Cl)s1`, for which the Potency is 10.4 µM (active).
The entry for `COc1ccccc1C(=O)NCCC(=O)NN1C(=O)NC2(CCCCC2)C1=O` is “inactive”.
Turning to `O=C(Nc1sc2c(c1C(=O)O)CCC2)c1ccccc1F`, the Potency entry is “inactive”.
Consider `CC1CN(C(=O)CCC(=O)NC2CCN(Cc3ccccc3)CC2)c2ccccc2O1` (stereo unspecified), for which the Potency result is “inactive”.
Consider `COc1ccc(C(C(=O)NC2CCCCC2)N(C(=O)CCl)c2ccccc2Cl)cc1` (stereo unspecified), for which the Potency was 0.294 µM (active).
Consider `CN(C)Cc1c(C(=O)N/N=C/c2ccccc2OCc2ccc(F)cc2)nnn1-c1nonc1N`, for which the Potency entry is “inactive”.
On to `CCOc1ccc(-n2c(SCC(=O)OC)nc3sc4c(c3c2=O)CCN(C)C4)cc1`, for which the Potency is 0.828 µM (active).
Take `COc1ccc(OCc2cc(C(=O)N3CCCC3)no2)c2ccccc12`: the Potency entry was “inactive”.
Then `S=C(NCc1ccc(Cl)cc1)NC12CC3CC(CC(C3)C1)C2`, with 11.7 µM (active); and `Cc1cccc(OCCC(=O)OCc2csc(CC(=O)Nc3ccccc3C)n2)c1`, with “inactive”; and `O=C(COc1ccccc1)Nc1nonc1NC(=O)COc1ccccc1`, with “inactive”.
As to `COc1cc(C(=O)NCc2nnc(SCC(=O)c3ccc(Cl)cc3)o2)cc(OC)c1OC`, the Potency entry is “inactive”.
Turning to `O=C(NC1CCN(Cc2ccccc2)CC1)c1cc(Br)c(Br)[nH]1`, the Potency is 11.7 µM (active).
As to `Cc1ccc(CNC(=O)CCS(=O)(=O)c2ccc3c(c2)CC(C)N3C(=O)C2CC2)o1` (stereo unspecified), the Potency was 11.7 µM (active).
As to `COc1ccc(CNC(=O)COC(=O)c2c(C)nn(-c3ccccc3)c2C)cc1OC`, the Potency result is “inactive”.
Take `CN(CC#CCC(c1ccccc1)c1ccccc1)C(C)(C)C`: the Potency is 4.65 µM (active).
Then `COc1ccc(NC(=O)NC2CC3CCCC(C2)N3Cc2ccccc2)cc1` (stereo unspecified), with “inactive”; and `CC1Cc2cc(/C(O)=C3\C(=O)C(=O)N(Cc4cccnc4)C3c3ccccc3F)ccc2O1` (stereo unspecified), with “inactive”.
For the molecule `CC(C)CCN1CCC(C)(NC(=O)c2ccccc2)C1=O` (stereo unspecified), the Potency result is “inactive”.
For the molecule `O=C1c2cccc3c([N+](=O)[O-])ccc(c23)C(=O)N1CC1CCCO1` (stereo unspecified), the Potency was 10.4 µM (active).
The entry for `CC(NC(=O)c1cc(=O)[nH]c2ccccc12)c1ccc(F)cc1F` (stereo unspecified) is “inactive”; for `Cc1ccc(-c2csc(-c3cc(C)on3)n2)cc1` it is “inactive”.
In the case of `Cc1ccc(OC(=O)c2cncc(Br)c2)c(C)c1`, the Potency entry is “inactive”.
Consider `O=C(Nc1ccc(C(=O)NCc2ccccc2Cl)cc1)C1=CSCCO1`, for which the Potency result was “inactive”.
On to `O=C(c1ccccc1)c1ccc(C(=O)N2CCN(c3ccccc3)CC2)cc1`, for which the Potency result is “inactive”.
Consider `O=C(Nc1ccc(F)cc1)c1ccc(S(=O)(=O)NCc2cccnc2)cc1`, for which the Potency result was “inactive”.
With `O=C1CCCN1CCCNc1ncnc2c1[nH]c1ccccc12`, the Potency result is “inactive”.
As for `CCN(C(=O)CN1C(=O)/C(=C/c2ccc(F)cc2)SC1=S)C1CCS(=O)(=O)C1` (stereo unspecified), the Potency is 11.7 µM (active).
On to `CC1(C)CC(=O)C=C(c2ccc(Cl)c(C(F)(F)F)c2)C1`, for which the Potency is 5.86 µM (active).
With `CC(C)[C@@H](NC(=O)OC(C)(C)C)C(=O)NCC1CCC(C(=O)N[C@@H](Cc2ccccc2)C(=O)O)CC1` (stereo partly specified), the Potency result was “inactive”.
The entry for `CN(CC(=O)Nc1ccc(N2CCOCC2)cc1)CC(=O)Nc1ccccc1[N+](=O)[O-]` is “inactive”; for `CCOC(=O)C(C)n1cnc2c(nnn2-c2cccc(OC)c2)c1=O` (stereo unspecified) it is “inactive”; for `Cc1cc(C)cc(OCC(=O)NC(C)c2ccccc2)c1` (stereo unspecified) it is “inactive”.
As for `CN(C(=O)c1cccc([N+](=O)[O-])c1)c1ccccc1C(=O)NCc1ccccc1`, the Potency entry is “inactive”.
As for `Cc1ccc(NC(=O)CSc2sc3c(O)cc(=O)[nH]c3c2C#N)cc1C`, the Potency result is “inactive”.
Regarding `COc1ccc(NC(=O)C2C3CCC(O3)C2C(=O)O)cc1OC` (stereo unspecified), the Potency result was “inactive”.
In the case of `N#Cc1cccc(NC(=O)CCC2CCCC2)c1`, the Potency result is “inactive”.
As for `O=C(NC1CCCCC1)C1CCC(CNS(=O)(=O)c2ccccc2)CC1` (stereo unspecified), the Potency result was “inactive”.
The entry for `O=C(CCCN=C1NS(=O)(=O)c2ccccc21)OCC(=O)c1ccc(F)c(F)c1` is “inactive”; for `O=C(c1cccc(Br)c1)N1CCN(C2=NS(=O)(=O)c3ccccc32)CC1` it is “inactive”.
`O=C(O)c1ccc(Cn2c(=S)[nH]c3cc(Cl)ccc3c2=O)cc1`: the Potency result is “inactive”.
Turning to `COc1ccc(CCNC(=O)CS(=O)(=O)Cc2nc(-c3ccc(C)cc3)oc2C)cc1OC`, the Potency result was “inactive”.
Turning to `CCCOc1cccc(C(=O)Nc2nnn(CCC)n2)c1`, the Potency is 4.65 µM (active).
Turning to `Cc1ccc(-n2nc3c(=O)n(C(C)C(=O)NCc4ccc5c(c4)OCO5)nc(C)c3c2C)cc1` (stereo unspecified), the Potency was 1.31 µM (active).
Regarding `CCN(CC(=O)Nc1c(F)cccc1F)C(=O)c1ccc(Sc2nncn2C)c([N+](=O)[O-])c1`, the Potency entry is “inactive”.
Regarding `C=C(C)c1cccc(C(C)(C)NC(=O)NCCN(CC)CC)c1`, the Potency is 4.15 µM (active).
In the case of `COc1cc(C(=O)NNC(=O)c2ccc(S(=O)(=O)N3CCCCC3)cc2)cc(OC)c1OC`, the Potency result was “inactive”.
As to `Cc1cc(NC(=O)CCC(=O)N(CC(=O)NC2CCCC2)c2ccc(F)cc2)no1`, the Potency result was “inactive”.
Regarding `O=C(COc1ccc(-n2cnnn2)cc1)Nc1ccccc1Cl`, the Potency entry was “inactive”.
For the molecule `Cc1ccc(/C=N/NC(=S)Nc2cccc(S(=O)(=O)N(C)C)c2)o1`, the Potency was 6.57 µM (active).
Then `O=C(CN1CCN(S(=O)(=O)c2ccc(Cl)s2)CC1)N1CCCCC1`, with “inactive”.
Take `COC(=O)c1cc(C(=O)NC(C)C2CC3CCC2C3)cc([N+](=O)[O-])c1` (stereo unspecified): the Potency entry is “inactive”.
Regarding `Cc1[nH]c2ccc(C(=O)N3CCN(C)CC3)cc2c1C`, the Potency entry was “inactive”.
The figure for `Cn1cnc([N+](=O)[O-])c1Sc1ccccc1` is 11.7 µM (active).
As to `O=C(NCCCN1CCCCC1)C1CC(=O)N(CCc2ccccc2)C1` (stereo unspecified), the Potency result was “inactive”.
Consider `CCn1cc(C(=O)N2CC(C)CC(C)C2)c(=O)c2cc(S(=O)(=O)N3CCCC3)ccc21` (stereo unspecified), for which the Potency result is “inactive”.
